Laboratory results reported in PubChem BioAssay AID720518 (National Center for Advancing Translational Sciences (NCATS), 2013).
Records with an inconclusive call do not appear. The source made the active and inactive calls. The call rests on the fitted dose curve.

assay: qHTS for Inhibitors of Cell Surface uPA Generation: Wild-type Protective Antigen (WT-PrAg) Counterscreen for Cherry-picked Compounds; details: cells, WT protective antigen toxicity counterscreen; series mostly up to 115 µM; activity (protection): at the top concentration; further: 0% is about no effect

SMILES | activity (protection)
CCOC(=O)N1CCN(C(=O)c2ccc3c(c2)sc2nc(-c4ccc(OC)cc4)cn23)CC1 | -0.943% (inactive)
CCC(=O)Nc1nc(-c2cc([N+](=O)[O-])cs2)cs1 | 0.561% (inactive)
Cc1nc(NC2CCCCC2)c2nnn(Cc3ccccc3Cl)c2n1 | 1.59% (inactive)
COc1ccc(C(=O)N[C@H](C(=O)NCc2cccs2)C(C)C)cc1 | -0.821% (inactive)
Cc1cccc(C(=O)NC2CCN(CC(=O)N3CCOCC3)CC2)c1 | -0.973% (inactive)
Cc1cccc(N2CCN(Cc3ccc(Br)o3)CC2)c1C | 2.05% (inactive)
CCN(c1ccccc1)S(=O)(=O)c1ccc(NC(=O)c2ccco2)cc1 | -1.51% (inactive)
O=C(NC(=S)Nc1c(F)cc(F)cc1Br)c1ccc2c(c1)OCCO2 | 0.392% (inactive)
O=C(NCc1ccco1)/C(=C\c1cccs1)NC(=O)c1ccccc1 | -0.228% (inactive)
CCCOC(=O)CSC1=C(C#N)C(c2ccccc2Cl)CC(=O)N1 (configuration not stated) | -1.5% (inactive)
C/C(=N\NC(=O)c1ccccc1)c1c(C)[nH]n(-c2ccccc2)c1=O | -2.28% (inactive)
Cc1ccc(-n2ncc(C(=O)NC3CC3)c2C2CCN(C(=O)OC(C)(C)C)CC2)cc1 | 1.41% (inactive)
COc1ccc(CNC(=O)C2(CC3CC(c4ccccc4)=NO3)CCNCC2)cc1 (configuration not stated) | -2.06% (inactive)
CCOC(=O)c1ccccc1N=Cc1c(O)c2ccccc2oc1=O | -1.45% (inactive)
CC(=O)[C@@]1(O)[C@H](C)CC2C3CC=C4CC(OP(=O)(O)O)CC[C@]4(C)C3CC[C@@]21C (some centres not stated) | 0.986% (inactive)
O=C(NC1CCCC1)c1nc2c(nnn2Cc2ccccc2Cl)c(=O)[nH]1 | -1.28% (inactive)
COCCN(C(=O)CSc1nnc(-c2ccncc2)n1C)c1c(N)n(CC(C)C)c(=O)[nH]c1=O | -0.576% (inactive)
Cc1cc(C)nc(N2N=C(C(F)(F)F)CC2=O)n1 | -1.02% (inactive)
O=C(NCCN1CCOCC1)c1ccc2c(c1)N(Cc1ccc(Cl)cc1)CCS2 | 1.37% (inactive)
COc1cc(/C=N/NC(=O)c2ccncc2)ccc1O | 1.44% (inactive)
CC(=O)c1cccc(NC(=O)N2C3CCC2CC(O)(c2cccnc2)C3)c1 (configuration not stated) | 2.27% (inactive)
S=C(Nc1ccccc1Oc1ccccc1)NC1CCCC1 | -2.13% (inactive)
